MITF TRPM1 inh = MITF TRPM1 promoter inhibition in SK-MEL-5 cells | 330,000 tested, 0.83% active | SK-MEL-5 TRPM1 promoter luciferase, 24 h | inhibition, % at 12.5 µM;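 active means mean inhibition across replicates of 60% or more, whatever share of single replicates reaches that level; inconclusive means some that reach 60%, reason not given; inactive means mean inhibition across replicates below 60%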
TROY signal inh = TROY signaling inhibition. Q293 LMP1-TROYcd NF-kB luciferase reporter, 4 h. inhibition, % at 10 µM. 360,000 tested, 0.98% active. AID 1347056;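 active means compounds whose plate-normalised and pattern-corrected inhibition of the luciferase reporter signal at the single screening dose is 50% or more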
Peg3 prom inh = inhibitors of Peg3 promoter. inhibition, % at 20 µM. HeLa PEG-Prom luciferase reporter, luminescence, overnight. 360,000 tested, 1.7% active. AID 588405;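 active means inhibition of at least 50% at 20 µM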
LMP1 NFkB inh = Epstein-Barr LMP1 NF-kappaB reporter inhibition | LMP1-induced NF-kappaB luciferase reporter cells, luminescence | inhibition, % at 12.5 µM | 350,000 tested, 0.69% active | AID 504558; in the data active means inhibition above about 41%; inconclusive means no clear call, values can overlap the other calls;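 further: 0% = neutral control wells and 100% = reference inhibitor control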
Shn3 inh set2 = Schnurri-3 reporter inhibition in Clone20 osteoblasts; AID 588674; 360,000 tested, 0.52% active; Clone20 osteoblast Shn3 3'UTR firefly luciferase, 24 h; inhibition, % at 12.5 µM;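 active means mean inhibition of at least 75% with every replicate also reaching 75%; inconclusive means mean inhibition at least 75% but some replicate below; inactive means mean inhibition below 75%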;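 further: 0% = median of neutral control wells and 100% = pilot-screen positive control compound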
TWEAK-Fn14 inh = TWEAK-Fn14 signaling inhibition; inhibition, % at 10 µM; TWEAK-stimulated Fn14 reporter cells, luciferase luminescence, 8 h; 360,000 tested, 2% active; in the data active means inhibition above about 50%
An asterisk follows results filed as active; ? = inconclusive; . = no result given. This is a sample that favours compounds with a hit; in the whole collection about 4.1% have one here.

SMILES | MITF TRPM1 inh | TROY signal inh | Peg3 prom inh | LMP1 NFkB inh | Shn3 inh set2 | TWEAK-Fn14 inh
CC(C)CCn1c(Sc2nc3ccccc3o2)nc2c1c(=O)[nH]c(=O)n2C | -54.8 | -28.9 | -98.2 | 57.4* | -59.7 | 66.9*
CCOC(=O)C(=O)CC(=O)c1ccc2c(c1)OCCO2 | 3.5 | 72.5* | -37.5 | 28.3 | -9.5 | -4.3
C=CCNC(=S)Nc1ccc(C)c(S(=O)(=O)N2CCCCC2)c1 | -2.9 | -2.9 | 10.7 | 3.5 | -7.6 | 15.4
COc1ccc(C(=O)NC2CCCCCC2)cc1S(=O)(=O)N1CCCc2ccccc21 | -13.4 | 16.9 | -3.6 | -7.1 | 21.2 | 45.4
Cc1cc(N2CCN(C(=O)c3ccoc3)CC2)n2nc(-c3ccccc3)cc2n1 | . | 15.2 | 7.7 | 3.6 | -30.0 | 10.3
Cc1cccc2cc3c(N)c(C(=O)Nc4ccc(N5CCOCC5)cc4)sc3nc12 | 3.0 | 51.0* | 55.6* | 10.4 | 56.8 | 57.7*
NC(=O)c1ccc2c(c1)OCCO2 | 0.9 | . | 20.8 | 1.3 | 6.7 | 16.4
Cc1onc(-c2ccccc2Cl)c1C(=O)N1CCN(C)CC1 | 4.6 | 6.8 | 17.9 | -1.3 | -2.8 | 31.4
O=C(Nc1sc2c(c1C(=O)O)CCCCC2)c1ccccc1 | -56.2 | 36.7 | -215.4 | 2.7 | -59.4 | 64.4*
COc1ccc(Nc2nc(-c3ccccc3)nc3ccccc23)cc1 | 14.7 | 15.5 | 3.9 | 4.5 | 4.0 | 6.2
CCCCn1c(SCC(=O)NC2CCS(=O)(=O)C2)nc2ccccc2c1=O (centres undefined) | -14.2 | 9.8 | 8.2 | -1.1 | -11.9 | 5.3
CCn1c(CCC(=O)Nc2ccccc2F)nnc1SCC(=O)Nc1ccc(OC)cc1 | 7.9 | 4.0 | 20.1 | -2.3 | 17.3 | 5.8
CCCCNC1=CC(=O)C(=O)c2ccccc21 | 93.7* | -24.2 | 12.6 | 3.2 | 15.8 | 13.2
COc1ccc(-c2nn(-c3ccccc3)cc2C(=O)N/N=C/c2ccc([N+](=O)[O-])o2)cc1 | 89.7* | -0.8 | 30.0 | -67.7 | 26.7 | 24.6
CCc1nnc(NC(=O)c2cccc(S(=O)(=O)N3CCN(C)CC3)c2)s1 | . | -14.6 | 4.9 | -1.1 | 7.4 | 16.1
CN=c1scc(C)n1/N=C/c1ccc(O)cc1O | -7.0 | -23.7 | -96.0 | 35.2 | -5.5 | 63.9*
COc1ccc(/C=C(/NC(=O)c2ccc(Br)cc2)C(=O)N2CCOCC2)cc1 | 0.4 | 14.6 | 13.2 | -0.4 | 5.5 | -5.3
CCN(C[C@H]1N[C@@](Cc2ccccc2)(C(=O)OC)[C@H]2C(=O)N(C)C(=O)[C@@H]12)C(=O)Nc1ccc(F)cc1 | -5.3 | -10.8 | -8.7 | 0.4 | -0.7 | -3.8
COC(=O)c1ccc(N2CCC(c3cc(-c4ccc(OC)cc4)n[nH]3)CC2)c([N+](=O)[O-])c1 | 4.6 | 9.1 | 9.2 | -10.3 | 61.9 | 24.7
Cc1cccc(C(C)C)c1NC(=O)c1ccc(OCC2CCCO2)cc1 (centres undefined) | 7.1 | -9.7 | -15.3 | 6.9 | 22.0 | 2.8
O=C(O)C1(Nc2ccccc2Cl)CCCC1 | 9.8 | -1.4 | 12.0 | 0.7 | 93.0* | 3.6
CC(C)(NS(=O)(=O)OCC(Cl)(Cl)Cl)c1ccccc1 | 5.6 | -2.5 | 11.8 | -7.7 | -35.7 | -14.1
CN(C)CCOC1(Cc2ccc(F)cc2)CCC(C(C)(C)C)CC1 (centres undefined) | 37.3 | 2.3 | 8.3 | 10.4 | 10.0 | -8.8
CCOc1ccc(Br)cc1CNc1ccc2c(c1)OCCO2 | 9.8 | 87.4* | -56.6 | 26.8 | 20.6 | 83.1*
COc1ccc(-c2oc(=O)c3cc(OC)c(OC)cc3c2-c2ccc3c(c2)OCO3)cc1 | -15.5 | -30.7 | -97.8 | 3.4 | -7.9 | -28.9
SMILES | MITF TRPM1 inh | TROY signal inh | Peg3 prom inh | LMP1 NFkB inh | Shn3 inh set2 | TWEAK-Fn14 inh
CCOC(=O)/C=C/C(=O)Nc1cccc([N+](=O)[O-])c1 | 12.9 | 2.9 | 87.6* | 11.4 | ? | -19.5
CC(C)c1ccc(-n2nc3ccc(N)cc3n2)cc1 | 16.5 | 5.0 | -216.4 | -29.6 | 28.4 | 50.8*
CC(Oc1ccccc1)C(=O)N=C1SC2CS(=O)(=O)CC2N1c1ccccc1 (centres undefined) | 4.1 | -9.8 | -11.4 | -0.8 | 8.9 | -0.7
Cc1ccnc(NC(=O)COc2ccc3c(c2)CCC3)c1 | -42.7 | 40.1 | -108.6 | -19.0 | -44.3 | 79.4*
Cc1cc(C)cc(-n2ncc3c2CCCC3NC(=O)c2cc(C)n(C)n2)c1 (centres undefined) | 4.6 | -1.8 | -39.2 | 1.0 | 12.3 | -13.3
COC(=O)c1ccc(CNCC(O)COc2ccc(-c3ccccc3)cc2)cc1 (centres undefined) | -10.5 | -8.1 | -16.1 | 3.1 | 4.2 | 6.7
Cc1ccc2ncnc(Nc3cccc(C(=O)O)c3)c2c1 | 10.6 | 10.6 | 3.1 | 0.7 | -27.5 | -18.2
Cc1cc(C(=O)NCCC(c2ccccc2)c2ccccc2)c(C)o1 | -6.5 | -24.4 | -25.2 | -3.5 | -25.3 | 12.4
COc1cc(-c2nnc(SC(C)C(=O)Nc3c(C)n(C)n(-c4ccccc4)c3=O)o2)cc(OC)c1OC (centres undefined) | 5.5 | -34.7 | 0.7 | -1.1 | 0.6 | -14.7
Cc1ccccc1-n1nnnc1Sc1nnnn1-c1ccccc1 | 78.4* | 43.6 | 108.8* | 55.4* | 0.5 | 87.8*
COc1ccc(Cc2c(-c3ccco3)nc3ccc(Br)cn23)c(C)c1 | . | -7.1 | 4.7 | . | 7.1 | 57.1*
O=C(COC(=O)c1cccs1)c1ccc2c(c1)OCCO2 | -45.9 | 74.5* | -101.5 | -15.9 | -21.3 | 61.1*
Cc1ccc2c(COC(=O)c3ccccc3F)cc(=O)oc2c1 | -23.0 | 24.1 | -80.6 | -16.8 | 0.1 | 62.8*
Cc1ccc(-n2nc3ccc(N)cc3n2)cc1 | 7.0 | -48.1 | -127.3 | -11.7 | 18.2 | -33.0
O=C(CCc1ccccc1)N1CCN(Cc2ccc(F)cc2Cl)CC1 | 4.8 | 2.3 | 9.8 | -8.3 | 8.1 | 4.0
COCCN(Cc1nc(-c2ccc(-c3ccccc3)cc2)oc1C)C(C)C | -32.1 | -25.1 | -134.1 | -49.1 | -10.7 | 77.8*
CCc1nnc(NC(=O)c2nc(S(=O)(=O)Cc3ccc(C)cc3)ncc2Cl)s1 | 69.5* | 51.1* | 105.9* | 10.2 | 93.7* | 95.3*
CCc1ccc(-c2nc(CN3CCC(C(=O)NCCN(CC)c4ccccc4)CC3)c(C)o2)cc1 | 66.5* | 20.5 | 107.6* | -63.5 | 60.4 | -44.1
CCN(CC)C(=O)Oc1cc(=O)n2c3c(cccc13)CCC2 | 3.7 | 3.7 | 11.2 | 3.4 | 0.7 | -1.5
NC(N)=Nc1nc(-c2ccccc2)c2cc(F)ccc2n1 | 3.1 | 5.2 | 88.3* | -0.2 | 56.2 | -20.4
Cc1ccc(NN2C(=O)C=C(c3ccccc3)C2=O)cc1 | . | -4.0 | 84.8* | . | -0.7 | 16.2
CCOC(=O)[C@]12CCC=C1N(Cc1ccco1)C(=O)[C@H](CC(=O)NCc1ccc(OC)c(OC)c1)C2 | . | -3.2 | . | . | . | -4.5

Source: PubChem (several laboratories)
